SMILES strings stand for the structures. “And” between values parts separate entries of the source, which are not always exact repeats. Identical values can stand only once. Inconclusive results are not listed. A structure can be active in one record and inactive in another. The source made the active and inactive calls. Unless noted, the call rests on the fitted dose curve.

Assay [1] can be described thus: qHTS assay to identify small molecule antagonists of the sonic hedgehog signaling (Shh) pathway (AID 1259369). Further: nearly all actives have a fitted effect of over 45% in size. Further: potency means the concentration at half of the fitted maximal effect. The method in brief:
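For antagonist detection, the reporter line received test compounds together with conditioned medium, incubated 24hr at 37 C, 5% CO2, then luminescence was recorded following 30min room-temperature luciferase reagent incubation.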
In general terms: In qHTS, concentration-response curves come from the screen itself.

The target of assay [2] is Estrogen receptor beta (Homo sapiens) (UniProt Q92731). Description: qHTS assay to identify small molecule agonists of the estrogen receptor beta (ER-beta) signaling pathway (AID 1259377; active means well fitted activation curve with a large enough effect in the signal ratio in the repeat runs, not every such curve was filed as active; the % refers to the signal ratio). The method in brief:
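Ratiometric beta-lactamase FRET read-out came after 2 h substrate loading at room temperature. It followed 16 h compound treatment at 37C of GripTite HEK293T cells carrying a UAS-bla reporter, plated in 2% charcoal-stripped FBS medium.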

Assay [3] has the same target. Briefly: qHTS assay to identify small molecule antagonists of the estrogen receptor beta (ER-beta) signaling pathway (AID 1259378; active means well fitted inhibition curve with a large enough effect in the signal ratio in the repeat runs, not every such curve was filed as active; the % refers to the signal ratio). The method in brief: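 ER-beta-UAS-bla HEK293T cells in 2% charcoal-stripped FBS medium treated with compound plus 1nM final 17-beta-estradiol for 16 hr at 37C. Beta-lactamase reporter read by FRET substrate fluorescence after 2 hours at room temperature.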

Assay [4] in a line: qHTS assay to identify small molecule agonists of the androgen receptor (AR) signaling pathway in the presence of an antagonist - cell viability counter screen (AID 1259379; active means well fitted curve in the direction sought with a large enough effect in the repeat runs; an effect the other way counts as inactive or inconclusive;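 further: MDA-kb2 human breast cancer cells carrying an MMTV luciferase reporter; series mostly up to about 92 µM; nearly all actives have a fitted effect of over 25% in size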). The method in brief:
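Seed MDA-kb2 at 3,000 cells/well; incubate 5 hr, 37C, 0% CO2. Add nilutamide to 3.0uM final, then pin compounds at 15 concentrations. Incubate 16 hr. Add CellTiter-Fluor at 15 hr, read fluorescence after 1 hr.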

A short description of assay [5]: qHTS assay to identify small molecule antagonists of the estrogen receptor beta (ER-beta) signaling pathway - cell viability counter screen (AID 1259382; active means well fitted curve in the direction sought with a large enough effect in the repeat runs; an effect the other way counts as inactive or inconclusive; further: series mostly up to about 92 µM; nearly all actives have a fitted effect of over 55% in size). The method in brief: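 In this multiplexed counter screen, cells were seeded at 2,000 per well in medium with 2% charcoal-stripped FBS and incubated 6 hr before compound and 1nM final E2 were added. Sixteen hours later, ATP-based luminescence reported viability.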

For assay [6], the target named is Estrogen receptor (Homo sapiens) (UniProt P03372). Description: qHTS assay to identify small molecule agonists of the estrogen receptor alpha (ER-alpha) signaling pathway in the presence of an antagonist (AID 1259383). Further: top concentration of the series differs between compounds; nearly all actives have a fitted effect of over 15% in size. The method in brief:
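Stably transfected VM7Luc4E2 reporter cells, kept 5 days in charcoal-stripped serum, received ICI-182,780 at 10.0nM final before compound addition. Following 22hr incubation at 37C and 5% CO2, luciferase signal was read by luminescence.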

Assay [7] is described as follows: qHTS assay to identify small molecule agonists or antagonists of the thyroid stimulating hormone receptor (TSHR) signaling pathway - wild type cell line counter screen (AID 1259384). The method in brief:
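Wild-type Hek293 cells, 800/well, 18 h at 37C, then compound with Ro20-1724 for 30 min RT. cAMP by HTRF (cAMP-d2/anti-cAMP cryptate), 1 h RT, fluorescence read. 15 concentrations, triplicates.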

The target of assay [8] is Thyrotropin receptor (Homo sapiens) (UniProt P16473). Description: qHTS assay to identify small molecule antagonists of the thyroid stimulating hormone receptor (TSHR) signaling pathway (AID 1259385). Further: nearly all actives have a fitted effect of over 20% in size. Further: potency means the concentration at half of the fitted maximal effect. The method in brief:
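TSHR-HEK293 cells (800/well) plated 18 h, then compounds with Ro20-1724 and TSH at 1.5 ng/mL final, 30 min at room temperature. cAMP quantified by HTRF (cAMP-d2/anti-cAMP-cryptate, 1 h); 15 concentrations in triplicate.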

Assay [9] in a line: qHTS assay to identify small molecule agonists of the estrogen receptor alpha (ER-alpha) signaling pathway in the presence of an antagonist - cell viability counter screen (AID 1259386; active means well fitted curve in the direction sought with a large enough effect in the repeat runs; an effect the other way counts as inactive or inconclusive;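 further: series mostly up to about 92 µM; cells exposed to compounds for 22 h at 37 °C before the viability read; nearly all actives have a fitted effect of over 30% in size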). The method in brief: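 Viability counter screen using VM7Luc4E2 (full-length ER-alpha, four ERE-luciferase). The cells were treated with compounds alongside ICI-182,780 10.0nM for 22hr, and live-cell protease fluorescence was quantified with CellTiter-Fluor.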

The target of assay [10] is Progesterone receptor (Homo sapiens) (UniProt P06401). Description: qHTS assay to identify small molecule agonists of the progesterone receptor (PR) signaling pathway (AID 1346784). Further: nearly all actives have a fitted effect of over 30% in size. The method in brief: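 Agonist qHTS: compounds pinned onto 3,000 PR-UAS-bla HEK 293T cells per well in charcoal-stripped serum medium, 16hr at 37C, then beta-lactamase activity measured by LiveBLAzer FRET fluorescence after 2 hours at room temperature.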

For assay [11] the target is unchanged. Description: qHTS assay to identify small molecule antagonists of the progesterone receptor (PR) signaling pathway (AID 1346795; active means well fitted inhibition curve with a large enough effect in the signal ratio in the repeat runs, not every such curve was filed as active; the % refers to the signal ratio; further: potency means the concentration at half of the fitted maximal effect). The method in brief:
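Antagonist mode with agonist R5020 at 1 nM final and 16 hr incubation at 37C. Reporter was beta-lactamase driven by UAS in HEK293T (PR-UAS-bla), 2% charcoal-stripped serum; signal from LiveBLAzer FRET substrate, 2 hr at room temperature.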

Assay [12] is described as follows: qHTS assay to identify small molecule antagonists of the progesterone receptor (PR) signaling pathway - cell viability counter screen (AID 1346798; active means well fitted curve in the direction sought with a large enough effect in the repeat runs; an effect the other way counts as inactive or inconclusive; further: series mostly up to about 92 µM; nearly all actives have a fitted effect of over 50% in size). The method in brief:
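Cytotoxicity read as CellTiter-Glo luminescence (30 min, room temperature) in the same wells as the beta-lactamase readout. HEK293T PR-UAS-bla cells in charcoal-stripped 2% FBS received compound and R5020, then 16 h at 37C, 5% CO2.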

A short description of assay [13]: qHTS assay to identify small molecule antagonists of the TGF-beta/Smad signaling pathway - cell viability counter screen (AID 1346824; active means well fitted curve in the direction sought with a large enough effect in the repeat runs; an effect the other way counts as inactive or inconclusive; further: nearly all actives have a fitted effect of over 50% in size). The method in brief: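 SBE-bla HEK 293T cells, incubated overnight, then compound plus 0.25 ng/mL TGF-beta1 (stock added) for 5 hr at 37 C. Viability was read in the same wells by CellTiter-Glo luminescence after 30 min at room temperature.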

Assay [14] can be described thus: qHTS assay to identify small molecule agonists of the TGF-beta/Smad signaling pathway - cell viability counter screen (AID 1346829; active means well fitted curve in the direction sought with a large enough effect in the repeat runs; an effect the other way counts as inactive or inconclusive; further: top concentration of the series differs between compounds; nearly all actives have a fitted effect of over 45% in size). The method in brief: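 SBE-bla HEK 293T cells plated overnight, compound exposure 5 hr at 37 C. Viability read in the same wells by CellTiter-Glo luminescence after 30 min at room temperature, following the beta-lactamase read.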
Assay [15] in a line: qHTS assay to identify small molecule agonists of the TGF-beta/Smad signaling pathway (AID 1346859; active means well fitted activation curve with a large enough effect in the signal ratio in the repeat runs, not every such curve was filed as active; the % refers to the signal ratio; further: series mostly up to about 77 µM). The method in brief:
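Fluorescence (ex 405 nm; em 460 and 530 nm) was read 2 h after LiveBLAzer FRET substrate at RT. The preceding compound treatment of overnight-plated SBE-bla HEK293T cells lasted 5 h at 37 C.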

Assay [16] concerns the target Thyrotropin-releasing hormone receptor (Homo sapiens) (UniProt P34981). Description: qHTS assay to identify small molecule antagonists of the thyrotropin-releasing hormone receptor (TRHR) signaling pathway (AID 1346877; active means well fitted inhibition curve with a large enough effect in the repeat runs, not every such curve was filed as active; further: series mostly up to about 51 µM). The method in brief:
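Following an 18 h incubation at 37 °C and a 2 h calcium dye load, TRHR-HEK293 cells were exposed to compound (5 min, room temperature) and challenged with TRH, 1 nM final.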

Assay [17] shares this target. Briefly: qHTS assay to identify small molecule agonists of the thyrotropin-releasing hormone receptor (TRHR) signaling pathway (AID 1346891). Further: series mostly up to about 58 µM. The method in brief: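 Agonist-mode intracellular calcium readout: kinetic fluorescence over 3 min at 1 s intervals after compound addition to TRHR-HEK293 cells (18 h seeded, 2 h dye-loaded at 37 C). Fifteen concentrations, triplicates.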

Assay [18] can be described thus: qHTS assay to identify small molecule agonists of the estrogen receptor beta (ER-beta) signaling pathway - cell viability counter screen (AID 1259380; active means well fitted curve in the direction sought with a large enough effect in the repeat runs; an effect the other way counts as inactive or inconclusive; further: nearly all actives have a fitted effect of over 30% in size). The method in brief:
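CellTiter-Glo read, 30 min RT, same wells as bla assay; cells ER-beta-UAS-bla HEK293T; 16 hr compound, 37C; medium 2% charcoal-stripped FBS.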

Assay [19] in a line: qHTS assay to identify small molecule agonists of the progesterone receptor (PR) signaling pathway - cell viability counter screen (AID 1346799). Further: nearly all actives have a fitted effect of over 45% in size. The method in brief: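 Cytotoxicity measured by CellTiter-Glo luminescence (30 min, RT) in the same wells as the PR beta-lactamase agonist read. Those HEK293T cells had 16 h compound treatment at 37 C in 2% charcoal-stripped FBS medium.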

Assay [20] concerns the target Androgen receptor (Homo sapiens) (UniProt P10275). Description: qHTS assay to identify small molecule agonists of the androgen receptor (AR) signaling pathway in the presence of an antagonist (AID 1259381). Further: nearly all actives have a fitted effect of over 15% in size. The method in brief:
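Test compounds at 15 concentrations were incubated for 16hr with MDA-kb2 reporter cells in presence of 3.0uM nilutamide (final). Signal: ONE-Glo luciferase luminescence.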

Chain of Thyrotropin receptor (Homo sapiens) (P16473 whole entry, looked up): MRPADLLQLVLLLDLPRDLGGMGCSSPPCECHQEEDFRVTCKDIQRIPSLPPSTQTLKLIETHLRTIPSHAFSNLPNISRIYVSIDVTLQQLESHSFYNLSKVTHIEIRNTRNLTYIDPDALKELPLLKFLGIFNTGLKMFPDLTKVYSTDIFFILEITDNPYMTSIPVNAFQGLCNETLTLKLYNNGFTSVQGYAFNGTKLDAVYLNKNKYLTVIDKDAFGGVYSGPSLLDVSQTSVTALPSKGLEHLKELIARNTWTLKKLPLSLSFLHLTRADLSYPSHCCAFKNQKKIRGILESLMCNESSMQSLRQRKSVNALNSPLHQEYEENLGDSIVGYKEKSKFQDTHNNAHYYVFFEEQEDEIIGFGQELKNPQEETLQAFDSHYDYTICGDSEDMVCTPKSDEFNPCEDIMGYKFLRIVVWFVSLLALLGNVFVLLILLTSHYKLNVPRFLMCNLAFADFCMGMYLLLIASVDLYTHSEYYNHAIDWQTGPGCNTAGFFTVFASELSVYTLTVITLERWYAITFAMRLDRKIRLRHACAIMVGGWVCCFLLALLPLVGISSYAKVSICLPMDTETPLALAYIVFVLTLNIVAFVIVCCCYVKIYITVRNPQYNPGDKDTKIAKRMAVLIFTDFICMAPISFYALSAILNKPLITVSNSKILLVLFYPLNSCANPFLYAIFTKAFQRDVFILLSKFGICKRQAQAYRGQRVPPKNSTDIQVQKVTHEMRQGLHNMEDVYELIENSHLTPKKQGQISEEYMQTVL
Chain of Progesterone receptor (Homo sapiens) (P06401 whole entry, looked up): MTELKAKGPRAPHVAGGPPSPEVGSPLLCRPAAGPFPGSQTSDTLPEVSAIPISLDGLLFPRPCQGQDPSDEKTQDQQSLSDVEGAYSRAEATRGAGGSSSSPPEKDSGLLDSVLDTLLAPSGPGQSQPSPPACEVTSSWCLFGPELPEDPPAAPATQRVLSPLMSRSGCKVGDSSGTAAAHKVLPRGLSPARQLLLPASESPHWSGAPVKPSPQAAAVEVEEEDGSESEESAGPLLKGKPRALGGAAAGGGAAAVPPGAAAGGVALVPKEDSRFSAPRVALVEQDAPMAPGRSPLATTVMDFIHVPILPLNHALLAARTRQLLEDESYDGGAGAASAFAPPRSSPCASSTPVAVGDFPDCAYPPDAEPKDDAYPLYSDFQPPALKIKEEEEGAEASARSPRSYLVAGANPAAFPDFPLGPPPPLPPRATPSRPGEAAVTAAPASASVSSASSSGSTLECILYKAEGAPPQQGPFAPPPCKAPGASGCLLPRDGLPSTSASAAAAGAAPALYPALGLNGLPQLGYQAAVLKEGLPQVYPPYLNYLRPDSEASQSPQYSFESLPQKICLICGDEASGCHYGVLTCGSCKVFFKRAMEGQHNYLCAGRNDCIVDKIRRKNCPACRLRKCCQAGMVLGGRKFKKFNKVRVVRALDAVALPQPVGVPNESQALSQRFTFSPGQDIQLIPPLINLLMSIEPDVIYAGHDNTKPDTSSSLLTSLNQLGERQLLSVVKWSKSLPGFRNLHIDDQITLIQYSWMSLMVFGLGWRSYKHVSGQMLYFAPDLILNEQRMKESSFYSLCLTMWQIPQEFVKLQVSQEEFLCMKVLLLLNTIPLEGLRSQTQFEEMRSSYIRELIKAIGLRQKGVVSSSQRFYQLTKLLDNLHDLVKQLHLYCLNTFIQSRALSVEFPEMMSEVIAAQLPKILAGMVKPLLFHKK
Chain of Estrogen receptor (Homo sapiens) (P03372 whole entry, looked up): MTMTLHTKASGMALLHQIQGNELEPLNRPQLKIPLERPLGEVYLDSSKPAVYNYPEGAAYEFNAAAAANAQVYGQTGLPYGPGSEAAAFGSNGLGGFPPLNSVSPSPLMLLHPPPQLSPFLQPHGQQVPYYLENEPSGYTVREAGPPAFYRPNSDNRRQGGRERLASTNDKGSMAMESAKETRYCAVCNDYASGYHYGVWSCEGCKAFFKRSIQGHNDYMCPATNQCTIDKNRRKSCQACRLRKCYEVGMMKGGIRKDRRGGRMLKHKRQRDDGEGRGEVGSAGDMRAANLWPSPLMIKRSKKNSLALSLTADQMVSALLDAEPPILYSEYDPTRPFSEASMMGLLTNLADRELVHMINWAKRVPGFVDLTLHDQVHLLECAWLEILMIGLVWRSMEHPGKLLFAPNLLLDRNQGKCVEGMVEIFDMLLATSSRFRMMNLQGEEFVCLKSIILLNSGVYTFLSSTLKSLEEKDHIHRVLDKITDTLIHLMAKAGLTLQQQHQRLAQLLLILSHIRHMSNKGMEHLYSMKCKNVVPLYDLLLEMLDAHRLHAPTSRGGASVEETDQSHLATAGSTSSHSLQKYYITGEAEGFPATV
Chain of Estrogen receptor beta (Homo sapiens) (Q92731 whole entry, looked up): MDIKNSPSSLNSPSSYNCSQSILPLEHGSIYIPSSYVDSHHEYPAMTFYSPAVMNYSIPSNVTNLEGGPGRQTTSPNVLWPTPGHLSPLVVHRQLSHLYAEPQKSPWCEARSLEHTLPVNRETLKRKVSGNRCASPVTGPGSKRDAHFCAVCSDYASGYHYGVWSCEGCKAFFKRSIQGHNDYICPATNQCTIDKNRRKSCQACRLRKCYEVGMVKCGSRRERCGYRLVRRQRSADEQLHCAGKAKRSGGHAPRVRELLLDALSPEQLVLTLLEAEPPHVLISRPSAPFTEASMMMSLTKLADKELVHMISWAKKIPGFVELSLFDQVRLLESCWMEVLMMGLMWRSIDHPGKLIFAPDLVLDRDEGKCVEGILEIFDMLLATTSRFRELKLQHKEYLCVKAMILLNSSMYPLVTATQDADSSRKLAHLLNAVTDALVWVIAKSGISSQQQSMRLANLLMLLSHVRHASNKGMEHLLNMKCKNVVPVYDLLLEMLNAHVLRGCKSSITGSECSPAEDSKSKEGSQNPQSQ
Chain of Thyrotropin-releasing hormone receptor (Homo sapiens) (P34981 whole entry, looked up): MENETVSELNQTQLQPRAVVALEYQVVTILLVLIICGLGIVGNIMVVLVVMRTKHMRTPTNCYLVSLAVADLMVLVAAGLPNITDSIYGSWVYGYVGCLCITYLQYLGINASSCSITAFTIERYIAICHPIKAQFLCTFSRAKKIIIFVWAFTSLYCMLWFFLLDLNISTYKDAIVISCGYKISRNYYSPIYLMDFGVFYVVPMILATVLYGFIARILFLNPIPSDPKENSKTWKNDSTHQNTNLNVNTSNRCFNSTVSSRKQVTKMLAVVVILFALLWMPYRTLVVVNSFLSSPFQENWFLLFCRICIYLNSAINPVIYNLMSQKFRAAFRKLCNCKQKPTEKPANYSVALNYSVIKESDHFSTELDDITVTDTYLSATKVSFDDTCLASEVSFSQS
Chain of Androgen receptor (Homo sapiens) (P10275 whole entry, looked up): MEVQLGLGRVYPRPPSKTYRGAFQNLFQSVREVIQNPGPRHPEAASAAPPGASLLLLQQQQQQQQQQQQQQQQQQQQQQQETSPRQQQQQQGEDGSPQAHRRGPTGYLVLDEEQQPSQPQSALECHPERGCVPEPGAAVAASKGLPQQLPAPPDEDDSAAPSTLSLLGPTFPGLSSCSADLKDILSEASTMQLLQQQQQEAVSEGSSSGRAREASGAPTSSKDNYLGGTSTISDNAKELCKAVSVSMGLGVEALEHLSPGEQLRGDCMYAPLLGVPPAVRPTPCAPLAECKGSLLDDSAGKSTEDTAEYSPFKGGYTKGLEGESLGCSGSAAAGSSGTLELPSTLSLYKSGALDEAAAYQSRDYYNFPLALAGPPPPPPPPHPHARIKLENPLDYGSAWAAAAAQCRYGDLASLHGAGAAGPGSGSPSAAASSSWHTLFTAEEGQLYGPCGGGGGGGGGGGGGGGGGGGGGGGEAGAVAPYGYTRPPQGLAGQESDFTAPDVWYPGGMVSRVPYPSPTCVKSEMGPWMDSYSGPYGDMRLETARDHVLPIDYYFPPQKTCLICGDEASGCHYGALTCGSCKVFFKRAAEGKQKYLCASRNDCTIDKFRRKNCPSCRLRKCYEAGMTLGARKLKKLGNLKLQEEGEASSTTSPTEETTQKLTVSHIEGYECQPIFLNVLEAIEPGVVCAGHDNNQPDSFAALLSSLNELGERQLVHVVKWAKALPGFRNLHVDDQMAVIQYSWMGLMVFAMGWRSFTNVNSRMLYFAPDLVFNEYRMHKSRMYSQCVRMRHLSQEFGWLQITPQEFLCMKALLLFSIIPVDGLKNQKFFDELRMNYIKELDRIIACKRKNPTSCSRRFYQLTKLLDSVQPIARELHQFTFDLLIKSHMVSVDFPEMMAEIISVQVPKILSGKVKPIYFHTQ

Regarding `O=C(OCc1ccccc1)c1ccccc1O`, the Potency result in assay [1], in [2], in [3], in [4], in assay [5] and in [6] was “inactive” throughout. Further, the Potency entry in assay [8], in assay [9], in [10], in assay [11], in [12] and in assay [13] was “inactive” each time. In addition, the Potency result in [14], in [16] and in assay [17] was “inactive” each time. For the same molecule, the call in [7] and in [15] was inactive.
With `Cc1c(OCC(F)(F)F)ccnc1CS(=O)c1nc2ccccc2[nH]1` (stereo not given), the Potency entry in assay [1], in assay [2], in assay [4], in assay [18], in assay [5] and in [8] was “inactive” in each case. In addition, the Potency entry in [10], in assay [13], in assay [14], in [16] and in assay [17] was “inactive” throughout. The result in assay [7] and in [15] was inactive.
For the molecule `CN1C(C(=O)Nc2ccccn2)=C(O)c2ccccc2S1(=O)=O`, the Potency result in [1], in assay [4], in assay [18], in [5], in assay [6] and in assay [8] was “inactive” throughout. The Potency entry in [9], in [10], in [11], in assay [12], in [19] and in assay [13] was “inactive” throughout. In addition, the Potency entry in assay [14], in assay [16] and in assay [17] was “inactive” throughout. Moreover, the result in [7] and in [15] was inactive.
For `CC(C(=O)O)c1cccc(C(=O)c2ccccc2)c1` (stereo not given), the Potency result in assay [1], in assay [2], in [3], in [4], in [5] and in assay [6] was “inactive” throughout. The Potency result in assay [8], in assay [9], in assay [10], in [11], in [12] and in assay [19] was “inactive” in each case. Also, the Potency result in assay [13], in assay [14], in assay [16] and in assay [17] was “inactive” in each case. For the same molecule, the molecule was called inactive in [7].
In the case of `O=C1c2cccc(O)c2C(=O)c2c(O)cccc21`, the Potency entry in assay [1], in assay [3], in assay [5], in assay [8], in assay [10] and in assay [11] was “inactive” in each case. In addition, the Potency result in assay [12], in assay [19], in assay [13], in assay [14], in [16] and in assay [17] was “inactive” each time. Further, the outcome in [7] and in [15] was inactive.
Consider `CC(C)OC(=O)C(C)(C)Oc1ccc(C(=O)c2ccc(Cl)cc2)cc1`, for which the Potency was 27.3 µM (active) and inactive in assay [1]; 26.6 µM (active) in assay [8]; 17.2 µM (active) and 21.1 µM (active) in [11]. In addition, the Potency result in assay [2], in assay [4], in [5], in assay [6], in assay [9] and in [10] was “inactive” in each case. Also, the Potency entry in [12], in [13] and in assay [14] was “inactive” in each case. Also, the result in [20], in assay [7] and in [15] was inactive.
In the case of `Oc1ccc(O)cc1`, the Potency in assay [1] is 4.3 µM (active) and 2.17 µM (active) and 6.68 µM (active). The Potency result in assay [3], in assay [4], in [18], in assay [5], in [6] and in assay [8] was “inactive” each time. Also, the Potency result in assay [9], in assay [10], in [11], in [12], in assay [19] and in assay [13] was “inactive” throughout. For the same molecule, the Potency entry in assay [14], in assay [16] and in assay [17] was “inactive” throughout. Further, the call in [7] and in assay [15] was inactive.
Consider `Cc1cccc(N(C)C(=S)Oc2ccc3ccccc3c2)c1`, for which, in assay [1], the Potency was 30.6 µM (active). Also, the Potency result in assay [2], in assay [3], in assay [4], in [5], in assay [6] and in assay [8] was “inactive” throughout. Also, the Potency result in assay [9], in assay [10], in [12], in assay [13] and in assay [14] was “inactive” each time. Further, the call in [7] and in [15] was inactive.

The values are drawn from PubChem BioAssay (Tox21).
